The list is not random: actives were taken first. Their share in the collection is about 3%.
MITF act – activators of MITF-driven TRPM1 promoter activity in SK-MEL-5 cells | 0.75% of 300,000 active | activation, % at 12.5 µM | AID 588334 | SK-MEL-5 TRPM1-promoter luciferase, 24 h; % of positive control, neutral wells = 0;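 active means mean activation of at least 80% with every replicate also reaching 80%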;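 further: 0% = neutral control wells and 100% = parthenolide positive control wells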
C2C12 statin – suppression of simvastatin myotoxicity. C2C12 myotubes + simvastatin, ATP luminescence, 48 h; scaled: DMSO 0, geranylgeraniol control 100. rescue of ATP level, % at 7.49 µM. 0.78% of 330,000 active. AID 602340;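 active means mean ATP rescue above about 67%, or every replicate alone reaching that limit, limit read from the data, passing the limit was not always enough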;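 further: myotubes were challenged with 10 µM simvastatin during compound exposure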
esBAF inh – blocks esBAF chromatin remodeling in mouse ES cells; 2% of 350,000 active; AID 602393; reporter increase, % at 12.5 µM; Bmi1-luciferase knock-in reporter, 24 h; 100% = twice the neutral-well signal; in the data active means activation above about 40%;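 further: 0% = median of the plate's neutral control wells and 100% = double that signal; a rise in the Bmi1 reporter signal indicates esBAF inhibition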
Wnt act – Wnt/beta-catenin pathway activation | Wnt/beta-catenin reporter cell assay, activator, plate reader | activation, % at 9.35 µM | 1.2% of 300,000 active; in the data active means activation above about 30%, passing the limit was not always enough;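 further: 0% = neutral control wells and 100% = positive control wells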
* marks the source's active call; other numbers are inactive results; ? = inconclusive; nt = no result given.

SMILES | MITF act | C2C12 statin | esBAF inh | Wnt act
COc1ccc(S(=O)(=O)N(C(C)=O)c2ccc3oc(=O)sc3c2)cc1 | -13 | 87* | -3 | -4
O=C(NC(=S)Nc1ccc(O)cc1)C1CCCC1 | 25 | -4 | 2 | 22
CCC(=O)Nc1ccc(NC(=O)c2ccco2)c(OC)c1 | 57 | -8 | 23 | 41*
Cc1nn(C)cc1NC(=O)C[C@@H]1CC[C@@H]2[C@@H](COc3ccc(NC(=O)C4CCC4)cc3C(=O)N2C)O1 | nt | -7 | -5 | nt
CCC(C)NC(=O)COCc1cc(-c2ccc3c(c2)OCO3)on1 (stereo unspecified) | -7 | 5 | 6 | 0
CC(=O)Oc1cccc(C(=O)Nc2ccccc2C(=O)N2CCCC2)c1 | 2 | 3 | -2 | 2
C[C@@H]1CN([C@H](C)CO)C(=O)c2cc(NC(=O)c3ccccc3)ccc2O[C@@H](C)CCCCO[C@@H]1CN(C)Cc1ccc(C(=O)O)cc1 | nt | nt | 4 | nt
Cc1cccc(C)c1NC(=O)CN | -4 | -7 | -8 | 45*
CN(C)c1ccc(-c2ccc3c(=O)c4ccccc4n(C)c3c2)cn1 | 27 | -11 | 49* | 36*
COc1ccc(C2CC(=O)C(C=NCCN3CCOCC3)=C(O)C2)cc1 (stereo unspecified) | -15 | 126* | -7 | nt
Cc1ccnc(SCc2cc(=O)c(OC(=O)c3ccc(Br)o3)co2)n1 | 0 | nt | nt | 51*
N=c1n(-c2ccccc2)c(O)cc(=O)n1-c1ccccc1 | -13 | 123* | -2 | -2
C[C@@H]1CN([C@@H](C)CO)S(=O)(=O)c2ccc(C3=CCCC3)cc2O[C@H]1CN(C)C(=O)c1ccccc1 | nt | -80 | -6 | nt
CO[C@H]1CN(C)C(=O)c2cc(NC(C)=O)ccc2OC[C@H](C)N(Cc2cccc(F)c2)C[C@H]1C | nt | 3 | -15 | nt
Cn1ccnc1SCC(=O)Nc1cccc(C(F)(F)F)c1 | 23 | 10 | 10 | nt
C[C@@H]1CN([C@H](C)CO)C(=O)c2cccc(NC(=O)c3ccc(-c4nccs4)cc3)c2O[C@@H]1CN(C)C(=O)Nc1cccc2ccccc12 | nt | 80* | -4 | nt
O=C(O)C[C@H]1C=C[C@H](NC(=O)Nc2cc(F)ccc2F)[C@@H](CO)O1 | nt | -6 | 5 | nt
CN1CCSc2ccc(C(=O)NCc3ccccc3)cc21 | nt | 6 | 27 | 5
N/C(=N\OC(=O)CSc1ccccc1)c1ccc([N+](=O)[O-])cc1 | 25 | nt | nt | 39*
O=C(N/N=C/C(Br)=C/c1ccccc1)c1cnccn1 | 35 | 28 | 50* | 33*
Cc1ccc(NC(=O)c2ccc(Cl)cc2Cl)cc1O | 55 | nt | nt | 48*
CC(C)C(=O)Nc1ccc(C(=O)c2ccccc2)cc1 | 50 | -15 | 67* | 29
CO[C@@H]1CN(C)C(=O)c2cc(NC(=O)c3ccccc3F)ccc2OC[C@H](C)NC[C@H]1C | nt | 8 | 4 | nt
O=c1nc2sc3ccccc3n2c(=O)n1-c1cccc(Cl)c1 | nt | 6 | 76* | nt
C[C@@H]1CCCCO[C@H](CN(C)S(=O)(=O)c2ccc(F)cc2)[C@@H](C)CN([C@@H](C)CO)C(=O)c2cc(NS(C)(=O)=O)ccc2O1 | nt | 10 | -9 | nt
SMILES | MITF act | C2C12 statin | esBAF inh | Wnt act
O=C(C[C@H]1CC[C@@H](NC(=O)C2CCC2)[C@H](CO)O1)NCc1ccccc1Cl | nt | -2 | -7 | nt
COc1ccc(N2C(=O)CSC23C(=O)Nc2ccccc23)cc1 (stereo unspecified) | -11 | 110* | -12 | 12
CCCSc1nc(N)c2c3c(sc2n1)CN(C)CC3 | 50 | 99* | 10 | nt
COC(=O)C[C@@H]1CC[C@H]2[C@@H](COc3ccc(NC(=O)c4cscn4)cc3C(=O)N2C)O1 | nt | 23 | 4 | nt
O=C(C[C@@H]1CC[C@@H](NS(=O)(=O)c2ccccc2)[C@H](CO)O1)NCc1ccccc1F | nt | 2 | 3 | nt
O=C1c2ccccc2C(=O)N1CCCc1nc2ccccc2c(=O)n1CCCn1ccnc1 | 10 | -1 | 4 | nt
Cc1ccc(C(=O)Nc2ncc(Cc3ccccc3)s2)o1 | 35 | 2 | 4 | 51*
FC(F)(F)c1nc2ccccc2n2c(-c3ccc(Cl)cc3Cl)nnc12 | -4 | 84* | -6 | nt
COc1ccc(-c2nnn(-c3cc(Cl)cc(Cl)c3)c2N)cc1 | 17 | nt | nt | 0
COc1ccc(-c2ccc3sc4ccccc4c(=O)c3c2)cn1 | 50 | -51 | 12 | 39*
Cc1cccc(-n2ncc3c(NC(C)C)ncnc32)c1 | 60 | -20 | 7 | 19
COCCNC(=O)C[C@@H]1C[C@H]2c3cc(NC(=O)CC4CC4)ccc3O[C@H]2[C@H](CO)O1 | nt | 8 | -5 | nt
Nc1nc(SCc2ccc(Cl)cc2)ns1 | 38 | -19 | 32 | nt
COc1cccc(C=O)c1OCCCOc1cccc2cccnc12 | nt | -13 | ? | 5
COc1cc(-c2nc(-c3ccccn3)no2)cc(OC)c1OC | 63 | 4 | 50* | nt
COc1ccc(C(=O)c2ccc(OC)cc2O)c(O)c1 | 75 | 128* | 50* | 24
COc1ccc(CN(C)C[C@@H]2OCCCC[C@H](C)Oc3ccc(NC(=O)Nc4c(C)noc4C)cc3C(=O)N([C@@H](C)CO)C[C@H]2C)cc1 | nt | nt | -2 | nt
Cc1cc(NC2CCCC2)n2nc(C)c(-c3ccccc3)c2n1 | 100* | -28 | ? | 6
O=C(Nc1ccccc1)c1ccc(-c2ccccc2)s1 | 85* | nt | nt | 5
COc1ccc(C(C[N+](=O)[O-])c2c(C)[nH]n(-c3ccccc3)c2=O)cc1 (stereo unspecified) | -16 | 2 | -8 | 1
Cc1cccnc1NC(=S)Nc1ncccc1C | 101* | -10 | 38 | 28
O=C(NCc1ccco1)C1Cc2ccccc2CN1C(=O)c1ccco1 (stereo unspecified) | 10 | -3 | 1 | -1
COCc1nnc(NC(=O)CCc2ccc(OC)cc2)s1 | nt | 11 | -14 | 0
CCc1c(C)[nH]c(C(=O)OCc2ccccc2)c1C | 29 | nt | nt | 3
O=C(CCCc1ccccc1)c1ccc2c(c1)OCCO2 | -78 | -3 | -84 | -12
SMILES | MITF act | C2C12 statin | esBAF inh | Wnt act
Cc1cc(C)n(CCc2nc(-c3ccc(-c4ccccc4)cc3)cs2)n1 | 44 | -6 | 70* | 20
CNC(=O)c1c(Cl)cnn1-c1ccc(C)cc1 | 56 | nt | nt | 12
COc1ccc2c(c1)-c1nc(NC(=O)c3ccco3)sc1CC2 | 85* | nt | nt | 64*
Cc1nnc(SCCc2ccccc2)[nH]c1=O | 10 | -8 | -2 | nt
C[C@H](NC(=O)[C@H]1[C@H](CO)[C@H]2Cn3c(cccc3=O)[C@@H]1N2CCC(F)(F)F)c1ccccc1 | nt | 12 | -3 | nt
CCCNC(=O)N(C)C[C@@H]1Oc2cc(-c3cncnc3)ccc2S(=O)(=O)N([C@@H](C)CO)C[C@@H]1C | nt | -1 | -1 | nt
O=C(NCC[C@H]1CC[C@@H](NC(=O)C2CCC2)[C@@H](CO)O1)Nc1ccc(Cl)cc1 | nt | -2 | 8 | nt
